# According to PubChem BioAssay AID463173 (ICCB-Longwood Screening Facility, Harvard Medical School, 2010):
# Among all 52,000 compounds or so, about 4,300 (8.3%) were called active. The sample holds actives, similar compounds and a random draw of the others, so the mix is not that of the screen. Unmarked numbers belong to inactive results. Cut-off read from the data, not from the text of the source: active = survival mostly below about 52% (no sharp cut-off); inactive = mostly above about 56%.
# Test system: DeltatarO mutant
# Test: growth inhibition of S. aureus wild type versus tarO mutant, primary screen, teichoic acid synthesis inhibitors, RN4220, OD600 (AID 463173)
# Conditions: OD600, 18 h, stronger effect = lower value, screened at 18.75 µg/mL (by protocol)
row,Structure (SMILES),survival
1,CCC(=O)N1CCc2cc(S(=O)(=O)CCC(=O)N3CCN(c4cccc(C)c4C)CC3)ccc21,98%
2,Cc1nnc(NC(=O)CSc2nccn2Cc2ccc(Cl)cc2)s1,112%
3,Cc1nc(-c2cccc(S(=O)(=O)N3CCC(C(=O)NCc4ccccc4)CC3)c2)no1,109%
4,O=S(=O)(Nc1cccc(-c2ccc(N3CCCCC3)nn2)c1)c1cccc(F)c1,91%
5,CCOc1ccc(CC(=O)NCCc2csc(-c3ccc(C(F)(F)F)cc3)n2)cc1,77%
6,CCOC(=O)C(CC)N1CCN(Cc2ccc(F)cc2)C(=O)C1=O (configuration not stated),85%
7,O=C1C2C3C=CC(C3)C2C(=O)N1CCN1CCN(S(=O)(=O)c2ccc(Br)cc2)CC1 (configuration not stated),60%
8,CCCCOC(=O)c1ccc(Nc2nnc(-n3nc(C)cc3C)c3ccccc23)cc1,98%
9,CCOC(=O)Cc1ccc(NC(=O)N(Cc2ccc(OC)cc2)C2CCN(C(C)=O)CC2)cc1,88%
10,Cc1c(NC(=O)c2cc(-c3cccc(O)c3)on2)c(=O)n(-c2ccccc2)n1C,56%
11,CN1CCc2nc3sc(C(=O)c4ccc(F)cc4)c(N)c3cc2C1,71%
12,CCCCS(=O)(=O)CC(O)CSc1nc(-c2ccc(C)cc2)cc(-c2ccccc2)c1C#N (configuration not stated),68%
13,Cc1ccc(NC(=O)CSc2nnc(C)c(=O)[nH]2)cc1,70%
14,O=C(c1cccs1)N(Cc1cccnc1)c1nc2c(Cl)cccc2s1,82%
15,O=C(CSc1ncc2c(n1)-c1ccccc1N(Cc1ccc(F)cc1)S2(=O)=O)c1ccc(Cl)cc1,89%
16,O=S1(=O)CCC(NNC(=S)Nc2ccccc2)C1 (configuration not stated),100%
17,CC1CCN(S(=O)(=O)c2ccc3c(c2)CCN3C(=O)Nc2ccc(Br)cc2)CC1,69%
18,Cc1c(NC(=O)C(C)(C)Oc2ccc(Cl)cc2)cccc1-c1nc2ncccc2o1,19% (active)
19,Cc1cccc(NC(=O)CSc2ncc3c(n2)-c2ccccc2N(Cc2ccc(F)cc2)S3(=O)=O)c1C,68%
20,O=C1N(Cc2ccccc2Cl)c2ccccc2C1(O)c1c[nH]c2ccccc12 (configuration not stated),64%
21,N#Cc1cc2c(=O)n3ccccc3nc2n(-c2nnc(SCc3ccccc3F)s2)c1=O,81%
22,CCOc1ccc(NC(=O)CSc2ncc3c(n2)-c2cc(Cl)ccc2N(C)S3(=O)=O)cc1,0% (active)

row,Structure (SMILES),survival
1,COc1ccc2[nH]cc(CCN=C(NC(=O)c3ccccc3F)Nc3nc(C)cc(C)n3)c2c1,99%
2,Cc1ccc(CNc2ccc(-c3nc(-c4ccncc4)no3)cc2[N+](=O)[O-])cc1,39% (active)
3,CC1=C(C(=O)Nc2ccccc2Br)C2(CCC(C)CC2)OC1=O (configuration not stated),83%
4,CCOC(=O)c1c(S(=O)(=O)NCC(=O)N(C)Cc2ccccc2)c(C)n(C)c1C,89%
5,CCOc1ccc(N(Cc2ccccc2)C(=O)c2nc(SC)ncc2Cl)cc1,72%
6,COc1ccc(C(=O)NCCn2cc(SCc3ccc(C(F)(F)F)cc3)c3ccccc32)cc1OC,72%
7,CCc1ccc(-c2nn(CC(=O)Nc3ccccc3C)c3c2cnc2ccc(C)cc23)cc1,70%
8,COc1ccc(CCN2C(=O)CN(C3CCCCCC3)C(=O)C2c2ccc(C)cc2)cc1OC (configuration not stated),92%
9,O=C(Nc1ccc2nc(SCC(=O)N3CCOCC3)sc2c1)c1ccc(Cl)cc1,68%
10,CC(=O)c1ccc(NC(=O)COc2ccccc2-c2nc(C(C)C)no2)cc1,55% (active)
11,CC(=O)c1ccc(N2CCN(S(=O)(=O)c3ccc4c(c3)C(C)(C)C(=O)N4)CC2)cc1,64%
12,CC(C)OCCCNc1ncnc2sc3c(c12)CCCC3,42% (active)
13,CCn1ccc2cc(S(=O)(=O)N3CCCN(C(=O)Nc4ccccc4OC)CC3)ccc21,80%
14,CCOC(=O)c1ccc(NC(=O)CC2C(=O)N(c3ccc(F)cc3)C(=O)N2Cc2cccnc2)cc1 (configuration not stated),95%
15,Cc1ccc(Cl)cc1N1CCN(C(=O)c2cc(S(=O)(=O)N3CCCC3)c[nH]2)CC1,88%
16,COc1ccc(N2CC(NC(=O)c3cccs3)CC2=O)cc1 (configuration not stated),89%
17,Cc1ccc(N(CCO)S(=O)(=O)c2ccc(NC3=NS(=O)(=O)c4ccccc43)cc2)cc1,96%
18,CCOc1ccccc1NC(=O)CN1c2ccccc2S(=O)(=O)c2ccccc21,37% (active)
19,O=C(CSc1nc2ccccc2n1CC(=O)N1CCCC1)N1CCCCC1,85%
20,CCCOc1ccc(-c2nc(N3CCCCC3)c3ccccc3n2)cc1,-2% (active)
21,O=C(Nc1ccc(F)c(Cl)c1)c1ccc2c(Cl)c3c(nc2c1)CCCC3,118%
22,CCc1ccc2oc(C(=O)Nc3nc(-c4ccccc4)ns3)c(C)c2c1,53%

row,Structure (SMILES),survival
1,COc1ccc(C)cc1NC(=O)C1CCN(S(=O)(=O)c2cccc3nonc23)CC1,108%
2,O=C(Nc1ccc(-n2nncc2-c2ccccc2)cc1)c1cccc(F)c1,129%
3,COc1cc(NC(=O)CC(c2cccs2)N2Cc3ccccc3C2=O)cc(OC)c1OC (configuration not stated),49%
4,O=C(Cn1c(=O)sc2ccccc21)OCc1ccccc1,83%
5,CCN(CC)C(=O)CSc1nc2c(c(=O)n(C)c(=O)n2C)n1Cc1ccccc1,76%
6,Cc1ccc(OCC(=O)Nc2ccc3nc(SCC(=O)N4CCOCC4)sc3c2)cc1,86%
7,CCSc1nc2ccccc2c(OCc2ccccc2Cl)c1C(=O)OC,64%
8,COc1cccc(NC(=O)Cn2c(=O)n(CC(=O)NCc3ccc(C)cc3)c(=O)c3sccc32)c1,77%
9,O=C(c1ccc(F)cc1)N1c2nc(-c3ccco3)nn2C2(CCCCC2)[C@@H]2CCCC[C@@H]21,53%
10,CS(=O)(=O)CCC(C(=O)Nc1cccc(C(F)(F)F)c1)N1Cc2ccccc2C1=O (configuration not stated),17% (active)
11,CCOC(=O)C1CCCN(C(=O)c2cc3c(=O)n(C)c4ccccc4c3s2)C1 (configuration not stated),44% (active)
12,O=C(CC1Nc2ccccc2NC1=O)Nc1cccc2ccccc12 (configuration not stated),93%
13,Cc1cc(Cl)ccc1OCC(=O)N(Cc1sccc1C)C1CCS(=O)(=O)C1 (configuration not stated),74%
14,O=[N+]([O-])c1cc(-c2nc(-c3cccnc3)no2)ccc1NCc1ccccc1,63%
15,COCC(=O)Nc1cccc(-c2nc3cccnc3s2)c1,68%
16,Cc1nc2ccn(Cc3cccnc3)c(=O)c2cc1C(=O)N1CCN(c2ccccc2)CC1,105%
17,COc1ccc(CNC(=O)c2cnn(-c3ccccc3)c2-n2cccc2)cc1OC,113%
18,CCOC(=O)c1sc(N2N=C(C)CC2=O)nc1C,76%
19,Cc1ccc(CO)cc1Nc1ncnc2onc(-c3ccc(F)cc3)c12,46% (active)
20,O=S(=O)(NCc1csc(-c2ccccc2)n1)c1ccccc1,70%
21,CCOC(=O)C1CCCN(C(=O)c2cc3c(=O)[nH]c4ccc(C)cc4c3s2)C1 (configuration not stated),51%
22,COc1ccc(-c2nc3ccccc3n3c(-c4ccc(OC)cc4)c4c(=O)n(C)c(=O)n(C)c4c23)cc1,84%

row,Structure (SMILES),survival
1,C=C(C)c1cccc(C(C)(C)NC(=O)N(C)C2CCN(C)CC2)c1,82%
2,COc1cccc(CNC(=O)CCC(=O)N2CC(C)Sc3ccccc32)c1 (configuration not stated),51% (active)
3,O=C(CN1C(=O)COc2ccc(S(=O)(=O)N3CCCC3)cc21)N1CCN(c2ccc(F)cc2)CC1,80%
4,O=C(CCCn1c(=O)[nH]c2ccc(Br)cc2c1=O)N1CCN(c2cccc(Cl)c2)CC1,48% (active)
5,CCOc1ccc(NC(=O)NCCN2CCN(c3cccc(C)c3C)CC2)cc1,60%
6,O=c1[nH]c2ccc(S(=O)(=O)NC3CCCCC3)cc2[nH]1,62% (active)
7,Cc1ccc(S(=O)(=O)N2C(=O)CCC2C(=O)N2CCCC2)cc1 (configuration not stated),97%
8,O=c1oc2ccccc2c(O)c1CN1CCCCC1,25% (active)
9,Cc1ccc(Oc2nc3c(c(=O)n(Cc4ccccc4Cl)c(=O)n3C)n2C)cc1C,61%
10,Cc1cc(C)c2c(=O)cc(C(=O)Nc3sc4c(c3C(=O)NCc3cccnc3)CCCC4)oc2c1,68%
11,CCCN(c1ccc(C(C)C)cc1)S(=O)(=O)c1ccc2c(c1)n(C)c(=O)c(=O)n2C,84%
12,O=C(Nc1ccc(Cl)c(Cl)c1)N1CCC(c2ccccc2)C1 (configuration not stated),81%
13,CCC(=O)NC1CCC(c2ccccc2)CC1 (configuration not stated),97%
14,Cc1cc(C)c(NC(=O)C(=O)NCCc2csc(-c3ccc(F)cc3)n2)c(C)c1,67%
15,COc1ccc(-c2onc(C)c2C)cc1S(=O)(=O)N1CCN(c2cc(C)ccc2C)CC1,81%
16,COc1ccc(OCc2ccc(-c3nc(C#N)c(NCc4cccnc4)o3)o2)cc1,56%
17,C=C(C)CSc1nc2sc3c(c2c(=O)n1-c1ccccc1)CC(C(C)C)OC3 (configuration not stated),76%
18,O=c1oc2ccccc2cc1-c1cn2cc(Cc3cc(Cl)ccc3Cl)sc2n1,52% (active)
19,Cc1oc(C(=O)O)cc1CN1CCCC1,100%
20,COC(=O)c1ccc(NC(=O)CC2C(=O)N(c3cccc(OC)c3)C(=O)N2Cc2cccc(OC)c2)cc1 (configuration not stated),105%
21,N#Cc1ccc(-c2cccs2)nc1SCc1c(F)cccc1Cl,36% (active)
